Records with an inconclusive call do not appear. Entries that show only a call come without a potency. A number with no mark means an inactive call. Active and inactive are the calls of the source. Unless noted, the call rests on the fitted dose curve.
How the values were obtained:
[1] = qHTS assay to identify small molecule agonists of the peroxisome proliferator-activated receptor delta (PPARd) signaling pathway - cell viability counter screen (AID 743211; active means well fitted curve in the direction sought with a large enough effect in the repeat runs; an effect the other way counts as inactive or inconclusive; further: nearly all actives have a fitted effect of over 55% in size; further: potency means the concentration at half of the fitted maximal effect)
How it was run: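 qHTS cell viability: PPARd-bla HEK293H; 17 h cpd, 37C; CellTiter-Glo, luminescence at 30 min RT.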

[2] = qHTS assay to identify small molecule agonists of the farnesoid-X-receptor (FXR) signaling pathway - cell viability counter screen (AID 743218; active means well fitted curve in the direction sought with a large enough effect in the repeat runs; an effect the other way counts as inactive or inconclusive; further: nearly all actives have a fitted effect of over 45% in size; further: potency means the concentration at half of the fitted maximal effect)
How it was run: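 FXR-UAS-bla HEK 293T cells, plated 5 h at 37 C, were exposed to compounds for 16 h at 37 C. CellTiter-Glo was then added to the same wells as the bla readout; luminescence read after 30 min at room temperature.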

[3] = qHTS assay to identify small molecule antagonists of the farnesoid-X-receptor (FXR) signaling pathway - cell viability counter screen (AID 743221; active means well fitted cell-killing curve with a large enough effect in the repeat runs, not every such curve was filed as active; further: nearly all actives have a fitted effect of over 50% in size)
How it was run: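 After a 5 h settling period, FXR-bla HEK 293T cells receive compound and chenodeoxycholic acid (50 uM final) and incubate 16 h at 37 C; CellTiter-Glo luminescence, read after 30 min at room temperature, reports cell viability.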

[4] = qHTS assay to identify small molecule agonists of the NFkB signaling pathway - cell viability counter screen (AID 1159515); further: series mostly up to about 61 µM; nearly all actives have a fitted effect of over 55% in size
How it was run: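 NFkB-bla ME-180 cells, 2,000/well, were plated overnight at 37 C, 5% CO2, then exposed to compounds in DMSO for 5 hr. After the bla FRET read, CellTiter-Glo was added to the same wells; luminescence was read after 30 min at room temperature.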

[5] = qHTS assay to identify small molecule agonists of the endoplasmic reticulum stress response signaling pathway (AID 1159516; active means well fitted activation curve with a large enough effect in the signal ratio in the repeat runs, not every such curve was filed as active; the % refers to the signal ratio)
How it was run: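 CellSensor ESRE-bla HeLa cells, carrying a beta-lactamase reporter driven by the ER stress response element, were plated overnight and exposed to compounds for 5 hr at 37 C. Reporter activity was read as FRET substrate fluorescence after 2 hr at room temperature.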

[6] = qHTS assay to identify small molecule agonists of the endoplasmic reticulum stress response signaling pathway - cell viability counter screen (AID 1159517); further: series mostly up to about 61 µM; nearly all actives have a fitted effect of over 50% in size
How it was run: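 CellTiter-Glo was added to wells already read for beta-lactamase FRET, and luminescence was recorded 30 min later. Cells: ESRE-bla HeLa, 1,500 per well, compound exposure 5 hr at 37 C.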

[7] = qHTS assay to identify small molecule agonists of the AP-1 signaling pathway - cell viability counter screen (AID 1159525); further: nearly all actives have a fitted effect of over 55% in size; further: potency means the concentration at half of the fitted maximal effect
How it was run: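 ME-180 AP-1-bla, 2500 cells/well, Opti-MEM + 0.5% dialyzed FBS; overnight 37 °C; cpd 15-pt titration, 5 h 37 °C; CellTiter-Glo 30 min RT; luminescence read; normalised to TOAB and DMSO controls.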

[8] = qHTS assay to identify small molecule agonists of the AP-1 signaling pathway (AID 1159526)
[9] = qHTS assay to identify small molecule antagonists of the peroxisome proliferator-activated receptor delta (PPARd) signaling pathway - cell viability counter screen (AID 743213; active means well fitted curve in the direction sought with a large enough effect in the repeat runs; an effect the other way counts as inactive or inconclusive; further: nearly all actives have a fitted effect of over 50% in size)
How it was run: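 In this counter screen, HEK293H cells carrying a UAS-beta-lactamase reporter are co-treated with test compounds and 300 nM L165041 (final) for 17 h at 37 C; cell viability is quantified by CellTiter-Glo luminescence.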

[10] = molecular target: Peroxisome proliferator-activated receptor delta (Homo sapiens) (UniProt Q03181); assay: qHTS assay to identify small molecule antagonists of the peroxisome proliferator-activated receptor delta (PPARd) signaling pathway (AID 743215; active means well fitted inhibition curve with a large enough effect in the signal ratio in the repeat runs, not every such curve was filed as active; the % refers to the signal ratio;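 further: cells stimulated with agonist L165041 at 300 nM final during compound exposure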; further: potency means the concentration at half of the fitted maximal effect)
Sequence of Peroxisome proliferator-activated receptor delta (Homo sapiens) (Q03181 whole entry, looked up): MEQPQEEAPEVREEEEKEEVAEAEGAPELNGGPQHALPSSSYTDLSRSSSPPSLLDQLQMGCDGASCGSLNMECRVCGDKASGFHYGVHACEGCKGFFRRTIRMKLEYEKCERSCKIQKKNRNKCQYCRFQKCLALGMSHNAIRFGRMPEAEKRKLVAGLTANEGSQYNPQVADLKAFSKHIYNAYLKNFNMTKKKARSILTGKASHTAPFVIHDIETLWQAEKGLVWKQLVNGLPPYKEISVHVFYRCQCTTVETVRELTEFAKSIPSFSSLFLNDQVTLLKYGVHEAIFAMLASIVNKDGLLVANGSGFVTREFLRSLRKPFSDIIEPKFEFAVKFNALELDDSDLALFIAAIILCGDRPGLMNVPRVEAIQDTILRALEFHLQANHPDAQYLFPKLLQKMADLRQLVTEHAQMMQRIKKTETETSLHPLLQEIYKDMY
How it was run: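 PPARd UAS-bla HEK293H cells were pre-incubated 5 h at 37 C, then given test compounds in DMSO plus agonist L165041 (300 nM final). After 17 h at 37 C, beta-lactamase FRET substrate was added; fluorescence read after 2 h at room temperature.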

[11] = molecular target: Bile acid receptor (Homo sapiens) (UniProt Q96RI1); assay: qHTS assay to identify small molecule antagonists of the farnesoid-X-receptor (FXR) signaling pathway (AID 743217; active means well fitted inhibition curve with a large enough effect in the signal ratio in the repeat runs, not every such curve was filed as active; the % refers to the signal ratio; further: potency means the concentration at half of the fitted maximal effect)
Sequence of Bile acid receptor (Homo sapiens) (Q96RI1 whole entry, looked up): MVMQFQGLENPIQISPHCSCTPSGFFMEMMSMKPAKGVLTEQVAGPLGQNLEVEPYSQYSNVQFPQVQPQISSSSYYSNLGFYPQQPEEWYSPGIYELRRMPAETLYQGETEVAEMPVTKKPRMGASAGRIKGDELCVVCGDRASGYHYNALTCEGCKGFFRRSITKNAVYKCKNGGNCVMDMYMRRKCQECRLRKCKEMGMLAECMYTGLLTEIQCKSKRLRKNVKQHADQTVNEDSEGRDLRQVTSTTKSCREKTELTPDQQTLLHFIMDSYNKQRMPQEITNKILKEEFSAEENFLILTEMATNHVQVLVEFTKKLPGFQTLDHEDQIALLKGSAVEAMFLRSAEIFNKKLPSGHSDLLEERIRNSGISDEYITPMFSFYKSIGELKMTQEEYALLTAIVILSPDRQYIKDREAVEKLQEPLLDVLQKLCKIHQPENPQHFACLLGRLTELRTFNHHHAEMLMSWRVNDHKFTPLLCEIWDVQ
How it was run: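 FXR-UAS-bla HEK 293T cells pre-incubated 5 h at 37 °C, then exposed to compounds with chenodeoxycholic acid (50 uM final) for 16 h at 37 °C. Beta-lactamase reporter read by LiveBLAzer B/G FRET substrate fluorescence after 2 h at room temperature.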

[12] = molecular target: Bile acid receptor (Homo sapiens) (UniProt Q96RI1); assay: qHTS assay to identify small molecule agonists of the farnesoid-X-receptor (FXR) signaling pathway (AID 743220; active means well fitted activation curve with a large enough effect in the signal ratio in the repeat runs, not every such curve was filed as active; the % refers to the signal ratio)
How it was run: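 Beta-lactamase reporter under UAS control in GeneBLAzer FXR HEK 293T cells (5000/well) measured with LiveBLAzer FRET substrate after 2 h at room temperature. Compound exposure lasted 16 h at 37C.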

[13] = molecular target: Vitamin D3 receptor (Homo sapiens) (UniProt P11473); assay: qHTS assay to identify small molecule agonists of the vitamin D receptor (VDR) signaling pathway (AID 743222)
Sequence of Vitamin D3 receptor (Homo sapiens) (P11473 whole entry, looked up): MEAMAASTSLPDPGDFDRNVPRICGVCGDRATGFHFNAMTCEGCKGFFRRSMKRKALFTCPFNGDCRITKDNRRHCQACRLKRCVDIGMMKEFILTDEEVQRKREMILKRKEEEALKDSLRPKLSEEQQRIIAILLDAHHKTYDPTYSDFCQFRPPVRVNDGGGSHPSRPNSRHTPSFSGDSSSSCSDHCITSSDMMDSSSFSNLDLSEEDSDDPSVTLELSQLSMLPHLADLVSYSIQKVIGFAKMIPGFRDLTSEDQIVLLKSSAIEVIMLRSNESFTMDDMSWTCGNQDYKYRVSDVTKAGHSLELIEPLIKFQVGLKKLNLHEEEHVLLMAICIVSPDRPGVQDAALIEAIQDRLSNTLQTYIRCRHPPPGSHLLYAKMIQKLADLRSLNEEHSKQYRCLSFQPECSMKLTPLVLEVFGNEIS
How it was run: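 VDR-bla cells were plated 4 h at 37C/5% CO2, then exposed to compounds in DMSO for 16 h. After LiveBLAzer B/G FRET substrate addition and 2 h at room temperature, beta-lactamase reporter fluorescence was read.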

[14] = qHTS assay to identify small molecule agonists of the vitamin D receptor (VDR) signaling pathway - cell viability counter screen (AID 743224; active means well fitted curve in the direction sought with a large enough effect in the repeat runs; an effect the other way counts as inactive or inconclusive; further: series mostly up to about 63 µM; nearly all actives have a fitted effect of over 50% in size)
How it was run: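 VDR-bla cells were preincubated 4 h at 37C/5% CO2, then exposed to compounds for 16 h. After the 2 h room-temperature bla FRET read, CellTiter-Glo was added to the same wells and luminescence read after 30 min.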

[15] = molecular target: Retinoic acid receptor RXR-alpha (Homo sapiens) (UniProt P19793); assay: qHTS assay to identify small molecule agonists of the RXR signaling pathway (AID 1159527); further: nearly all actives have a fitted effect of over 35% in size
Sequence of Retinoic acid receptor RXR-alpha (Homo sapiens) (P19793 whole entry, looked up): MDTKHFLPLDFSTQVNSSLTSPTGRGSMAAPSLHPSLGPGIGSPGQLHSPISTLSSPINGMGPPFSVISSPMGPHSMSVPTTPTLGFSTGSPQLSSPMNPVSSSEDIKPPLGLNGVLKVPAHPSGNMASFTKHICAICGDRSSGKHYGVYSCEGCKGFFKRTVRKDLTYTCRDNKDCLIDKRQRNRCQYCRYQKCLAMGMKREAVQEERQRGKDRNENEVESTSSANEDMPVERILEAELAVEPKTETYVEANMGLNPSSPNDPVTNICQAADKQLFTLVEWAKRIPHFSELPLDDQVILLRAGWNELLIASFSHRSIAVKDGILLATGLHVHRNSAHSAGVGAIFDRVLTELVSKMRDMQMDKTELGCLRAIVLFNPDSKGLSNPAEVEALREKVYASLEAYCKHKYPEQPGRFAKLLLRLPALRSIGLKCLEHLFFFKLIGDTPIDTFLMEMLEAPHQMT
How it was run: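 16 hr incubation of compound-treated RXR-alpha-UAS-bla HEK 293T cells (2% charcoal-stripped FBS, 37 C) preceded a 2 hr room-temperature LiveBLAzer FRET substrate step and blue/green fluorescence measurement.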

[16] = molecular target: Peroxisome proliferator-activated receptor delta (Homo sapiens) (UniProt Q03181); assay: qHTS assay to identify small molecule agonists of the peroxisome proliferator-activated receptor delta (PPARd) signaling pathway (AID 743212)
How it was run: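 A PPARd-bla HEK293H line with beta-lactamase under an Upstream Activator Sequence is treated with compounds at 37 C. Substrate loading for 2 h at room temperature precedes the fluorescence measurement.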

[17] = molecular target: Vitamin D3 receptor (Homo sapiens) (UniProt P11473); assay: qHTS assay to identify small molecule antagonists of the vitamin D receptor (VDR) signaling pathway (AID 743223; active means well fitted inhibition curve with a large enough effect in the signal ratio in the repeat runs, not every such curve was filed as active; the % refers to the signal ratio)
How it was run: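 Reporter line VDR-bla; stimulus 1alpha,25-(OH)2 vitamin D3, 3 nM final; compound co-addition, 16 h 37C/5% CO2; LiveBLAzer B/G substrate 2 h RT; fluorescence intensity.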

[18] = qHTS assay to identify small molecule antagonists of the vitamin D receptor (VDR) signaling pathway - cell viability counter screen (AID 743225; active means well fitted curve in the direction sought with a large enough effect in the repeat runs; an effect the other way counts as inactive or inconclusive; further: nearly all actives have a fitted effect of over 50% in size)
How it was run: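 Parallel cytotoxicity test: VDR-UAS-bla HEK 293T, 3 nM (final) 1-alpha,25-dihydroxyvitamin D3 with test compound, 16 h, 37C. Endpoint is CellTiter-Glo luminescence in the same wells.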

[19] = qHTS assay to identify small molecule antagonists of the retinoid-related orphan receptor gamma (ROR-gamma) signaling pathway - cell viability counter screen (AID 1159520; active means well fitted curve in the direction sought with a large enough effect in the repeat runs; an effect the other way counts as inactive or inconclusive; further: nearly all actives have a fitted effect of over 50% in size)
How it was run: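 Tet-on ROR gamma CHO cells (1,000/well) were plated 4 hr, given compounds in DMSO for 2 hr at 37 C, then induced with 1 uM final doxycycline for 16 hr. Viability was read as ATP by CellTiter-Glo luminescence after 30 min.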

[20] = molecular target: Nuclear receptor ROR-gamma (Homo sapiens) (UniProt P51449); assay: qHTS assay to identify small molecule antagonists of the retinoid-related orphan receptor gamma (ROR-gamma) signaling pathway (AID 1159521; active means well fitted curve in the direction sought with a large enough effect in the repeat runs; an effect the other way counts as inactive or inconclusive; further: nearly all actives have a fitted effect of over 50% in size; further: potency means the concentration at half of the fitted maximal effect)
How it was run: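 Decreased RORE-driven luciferase luminescence indicates antagonism. Tet-on RORγ CHO cells received compound, then 1 uM final doxycycline 2 h later; signal read after 16 h incubation.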

| SMILES | Potency [1] | Potency [2] | Potency [3] | Potency [4] | Potency [5] | Potency [6] | Potency [7] | Potency [8] | Potency [9] | Potency [10] | Potency [11] | Potency [12] | Potency [13] | Potency [14] | Potency [15] | Potency [16] | Potency [17] | Potency [18] | Potency [19] | Potency [20] |
| --- | --- | --- | --- | --- | --- | --- | --- | --- | --- | --- | --- | --- | --- | --- | --- | --- | --- | --- | --- | --- |
| CC(=O)[C@H]1CC[C@H]2[C@@H]3CCC4=CC(=O)CC[C@]4(C)[C@H]3CC[C@]12C | 48.7 µM (active) | inactive | inactive | inactive | inactive | inactive | inactive | inactive |  |  |  |  |  |  |  |  |  |  |  |  |
| COc1cc(S(=O)(=O)O)c(C)cc1N=Nc1c(O)ccc2cc(S(=O)(=O)O)ccc12 | inactive | inactive | inactive | inactive | inactive | inactive | inactive | inactive | inactive | inactive | inactive | inactive | inactive | inactive | inactive |  |  |  |  |  |
| CCCCCCCC | inactive |  | inactive | inactive | inactive |  | inactive | inactive | inactive | inactive | inactive | inactive | inactive | inactive | inactive | inactive | inactive | inactive | inactive | inactive |
| CCCc1ccc(OCC(=O)N2CCN(C(=O)COc3ccc(CCC)cc3OC)CC2)c(OC)c1 | inactive | inactive | inactive | inactive | inactive | inactive | inactive | inactive | inactive |  | inactive | inactive |  | inactive |  |  | inactive | inactive |  |  |
| COC(=O)Nc1nc2ccc(C(=O)c3ccccc3)cc2[nH]1 | inactive | inactive | inactive | inactive | inactive | inactive | inactive |  | inactive | inactive | 1.06 µM (active) | inactive |  | inactive |  | inactive |  | inactive |  | inactive |
| Oc1cc(Cl)cc(Cl)c1Cl | inactive | inactive | inactive | inactive | inactive | inactive | inactive |  | inactive |  |  |  | inactive |  | inactive | inactive | inactive |  |  |  |
| CCCCCCCCCCCCOC(=O)c1ccc(O)cc1 | 34.9 µM (active) | 49.3 µM (active) |  | inactive | inactive | inactive | 55.4 µM (active) |  | inactive | inactive | 44 µM (active) |  | inactive |  | inactive |  | inactive | inactive |  | inactive |
| CN(C)CCN1CCN(c2cccc(Cl)c2)C1=O | inactive | inactive | inactive | inactive | inactive |  | inactive | inactive | inactive | inactive |  |  |  | inactive | inactive | inactive | inactive | inactive | inactive | inactive |
| OC12N=C(c3ccccc3)SC1Cc1cc(Cl)ccc12 (centres undefined) |  | inactive | inactive | inactive | inactive | inactive | inactive |  | inactive | inactive | inactive | inactive |  | inactive |  |  | inactive | inactive |  | inactive |
| Clc1sc(Cl)c(Cl)c1Cl | inactive | inactive | inactive | inactive | inactive |  | inactive | inactive | inactive | inactive |  |  | inactive | inactive | inactive | inactive | inactive | inactive | inactive | inactive |
| CC[C@H](C)COC(=O)/C=C/c1ccc(N=Cc2ccc(OC)cc2)cc1 | inactive | inactive | inactive | inactive | inactive | inactive |  |  |  |  | inactive |  |  |  |  |  |  |  |  | inactive |
| CN1CCCCC1CCN1c2ccccc2Sc2ccc(S(C)=O)cc21 (centres undefined) |  | inactive | inactive | inactive | inactive | inactive | inactive |  |  | inactive |  |  |  | inactive | inactive | inactive |  | inactive |  | 29.8 µM (active) |
| CCC(=O)C(=O)CC | inactive | inactive | inactive | inactive | inactive |  | inactive | inactive | inactive | inactive |  |  | inactive | inactive | inactive | inactive | inactive | inactive | inactive | inactive |
| O=[N+]([O-])c1ccc(O)cc1C(F)(F)F |  | inactive | inactive | inactive | inactive | inactive | inactive | inactive | inactive | inactive | inactive | inactive |  |  |  | inactive | inactive |  |  | 7.7 µM (active) |
| CC1(C)CCC[C@]2(C)[C@H]3CC(=O)O[C@]3(C)CC[C@@H]12 | inactive | inactive | inactive | inactive | inactive | inactive |  |  | inactive | inactive |  | inactive |  | inactive |  | inactive |  | inactive |  | inactive |
| Sc1nc2ccccc2s1 |  | inactive | inactive | inactive | inactive | inactive | inactive |  |  | 38.9 µM (active) | inactive |  |  |  |  | inactive | inactive | inactive |  |  |
| CC(C)=CCC1=C(O)c2ccccc2C(=O)C1=O | inactive | inactive |  | inactive | inactive | inactive | inactive |  |  |  |  |  | inactive | inactive |  | inactive | inactive |  |  | 13.6 µM (active) |
| C[Si](Cl)(c1ccccc1)c1ccccc1 | inactive | inactive | inactive | inactive | inactive | inactive | inactive |  | inactive | inactive | inactive | inactive | inactive | inactive | inactive |  |  |  |  | inactive |
